According to PubChem BioAssay AID1159580 (chemical genetic matrix, 2015):
The campaign covered roughly 5,500 compounds. About 2,000 (36%) were called active. Inconclusive results (about 18%) are left out. Some of the results follow. Values without a mark were called inactive. Rule as the data show it: active = normalized growth mostly below about 0.91 (no sharp cut-off); inconclusive = no clear call, values can overlap the other calls; inactive = mostly above about 0.92.

Test: chemical genetic growth profiling, strain panel (AID 1159580);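 also: tested at 20 µM; growth read once vehicle control cultures reached saturation at 30 °C; 1 = growth at the plate median or of vehicle wells; lower values mean less growth of the strain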
Details: growth OD

**Q.** Which normalized growth (S. cerevisiae deletion strains, locus YBR021W, strain FUR4, hits give low values) does the source give for COc1cc(C)c2c(=O)c3c(O)cc(O)cc3oc2c1 here?
**A.** 0.936

**Q.** What about the normalized growth (S. cerevisiae deletion strains, locus YBR229C, strain ROT2, hits give low values) of the same molecule?
**A.** 0.975

**Q.** What about the normalized growth (S. cerevisiae deletion strains, locus YCL029C, strain bik1, hits give low values) of the same molecule?
**A.** 0.95

**Q.** And the normalized growth (S. cerevisiae deletion strains, locus YDL035C, strain GPR1, hits give low values)?
**A.** 0.994

**Q.** What about the normalized growth (S. cerevisiae deletion strains, locus YDL074C, strain BRE1, hits give low values) of the same molecule?
**A.** 0.95

**Q.** What about the normalized growth (S. cerevisiae deletion strains, locus YDL101C, strain DUN1, hits give low values) of the same molecule?
**A.** 0.974

**Q.** And the normalized growth (S. cerevisiae deletion strains, locus YDL185W, strain tfp1, hits give low values)?
**A.** 0.955

**Q.** What about the normalized growth (S. cerevisiae deletion strains, locus YDL192W, strain arf1, hits give low values) of the same molecule?
**A.** 0.891 (active)

**Q.** And the normalized growth (S. cerevisiae deletion strains, locus YDR101C, strain arx1, hits give low values)?
**A.** 0.943

**Q.** What about the normalized growth (S. cerevisiae deletion strains, locus YDR162C, strain NBP2, hits give low values) of the same molecule?
**A.** 0.967

**Q.** And the normalized growth (S. cerevisiae deletion strains, locus YDR318W, strain mcm21, hits give low values)?
**A.** 0.906 (active)

**Q.** What about the normalized growth (S. cerevisiae deletion strains, locus YDR388W, hits give low values) of the same molecule?
**A.** 0.941

**Q.** And the normalized growth (S. cerevisiae deletion strains, locus YDR502C, strain sam2, hits give low values)?
**A.** 0.92 (active)

**Q.** And the normalized growth (S. cerevisiae deletion strains, locus YEL061C, strain CIN8, hits give low values)?
**A.** 1.02

**Q.** What about the normalized growth (S. cerevisiae deletion strains, locus YER110C, hits give low values) of the same molecule?
**A.** 0.948

**Q.** And the normalized growth (S. cerevisiae deletion strains, locus YER167W, strain BCK2, hits give low values)?
**A.** 0.983

**Q.** What about the normalized growth (S. cerevisiae deletion strains, locus YGL078C, strain dbp3, hits give low values) of the same molecule?
**A.** 0.946

**Q.** What about the normalized growth (S. cerevisiae deletion strains, locus YGL086W, strain mad1, hits give low values) of the same molecule?
**A.** 0.904 (active)

**Q.** What about the normalized growth (S. cerevisiae deletion strains, locus YGL248W, strain PDE1, hits give low values) of the same molecule?
**A.** 0.934

**Q.** What about the normalized growth (S. cerevisiae deletion strains, locus YGR135W, strain pre9, hits give low values) of the same molecule?
**A.** 0.93

**Q.** And the normalized growth (S. cerevisiae deletion strains, locus YGR252W, strain gcn5, hits give low values)?
**A.** 0.764 (active)

**Q.** And the normalized growth (S. cerevisiae deletion strains, locus YHR079C, strain IRE1 (second series), hits give low values)?
**A.** 0.925 (active)

**Q.** What about the normalized growth (S. cerevisiae deletion strains, locus YHR094C, strain hxt1, hits give low values) of the same molecule?
**A.** 0.961

**Q.** What about the normalized growth (S. cerevisiae deletion strains, locus YHR129C, strain ARP1, hits give low values) of the same molecule?
**A.** 0.995

**Q.** What about the normalized growth (S. cerevisiae deletion strains, locus YHR200W, strain rpn10, hits give low values) of the same molecule?
**A.** 0.904 (active)

**Q.** What about the normalized growth (S. cerevisiae deletion strains, locus YIL066C, strain RNR3, hits give low values) of the same molecule?
**A.** 0.986

**Q.** What about the normalized growth (S. cerevisiae deletion strains, locus YIL073C, strain SPO22, hits give low values) of the same molecule?
**A.** 0.923

**Q.** And the normalized growth (S. cerevisiae deletion strains, locus YIL125W, strain kgd1, hits give low values)?
**A.** 0.957

**Q.** What about the normalized growth (S. cerevisiae deletion strains, locus YIR030C, strain dcg1, hits give low values) of the same molecule?
**A.** 0.953

**Q.** What about the normalized growth (S. cerevisiae deletion strains, locus YJL095W, strain BCK1, hits give low values) of the same molecule?
**A.** 0.829

**Q.** And the normalized growth (S. cerevisiae deletion strains, locus YJL134W, strain LCB3, hits give low values)?
**A.** 0.981

**Q.** What about the normalized growth (S. cerevisiae deletion strains, locus YJL168C, strain set2, hits give low values) of the same molecule?
**A.** 0.975

**Q.** And the normalized growth (S. cerevisiae deletion strains, locus YJL187C, strain SWE1 (second series), hits give low values)?
**A.** 0.953

**Q.** And the normalized growth (S. cerevisiae deletion strains, locus YJR043C, strain POL32, hits give low values)?
**A.** 0.979

**Q.** What about the normalized growth (S. cerevisiae deletion strains, locus YKL009W, strain mrt4, hits give low values) of the same molecule?
**A.** 0.911

**Q.** And the normalized growth (S. cerevisiae deletion strains, locus YKL068W, hits give low values)?
**A.** 0.971

**Q.** And the normalized growth (S. cerevisiae deletion strains, locus YKL085W, strain MDH1 (second series), hits give low values)?
**A.** 0.952

**Q.** What about the normalized growth (S. cerevisiae deletion strains, locus YKL085W, strain MDH1, hits give low values) of the same molecule?
**A.** 0.952

**Q.** What about the normalized growth (S. cerevisiae deletion strains, locus YKL190W, strain CNB1, hits give low values) of the same molecule?
**A.** 1

**Q.** What about the normalized growth (S. cerevisiae deletion strains, locus YKR001C, strain vps1, hits give low values) of the same molecule?
**A.** 0.871 (active)

**Q.** What about the normalized growth (S. cerevisiae deletion strains, locus YLR039C, strain RIC1, hits give low values) of the same molecule?
**A.** 0.865

**Q.** What about the normalized growth (S. cerevisiae deletion strains, locus YLR058C, strain SHM2, hits give low values) of the same molecule?
**A.** 0.941

**Q.** What about the normalized growth (S. cerevisiae deletion strains, locus YLR102C, strain apc9, hits give low values) of the same molecule?
**A.** 0.969

**Q.** What about the normalized growth (S. cerevisiae deletion strains, locus YLR262C, strain YPT6, hits give low values) of the same molecule?
**A.** 0.846

**Q.** What about the normalized growth (S. cerevisiae deletion strains, locus YLR268W, strain sec22, hits give low values) of the same molecule?
**A.** 0.941

**Q.** And the normalized growth (S. cerevisiae deletion strains, locus YLR330W, strain CHS5, hits give low values)?
**A.** 0.973

**Q.** And the normalized growth (S. cerevisiae deletion strains, locus YLR371W, strain rom2, hits give low values)?
**A.** 0.936

**Q.** What about the normalized growth (S. cerevisiae deletion strains, locus YLR418C, strain cdc73, hits give low values) of the same molecule?
**A.** 0.815 (active)

**Q.** And the normalized growth (S. cerevisiae deletion strains, locus YML016C, strain PPZ1, hits give low values)?
**A.** 0.974

**Q.** And the normalized growth (S. cerevisiae deletion strains, locus YML032C, strain rad52, hits give low values)?
**A.** 0.829 (active)

**Q.** And the normalized growth (S. cerevisiae deletion strains, locus YML124C, strain tub3, hits give low values)?
**A.** 0.967

**Q.** What about the normalized growth (S. cerevisiae deletion strains, locus YMR078C, strain ctf18, hits give low values) of the same molecule?
**A.** 0.954

**Q.** And the normalized growth (S. cerevisiae deletion strains, locus YMR223W, strain ubp8, hits give low values)?
**A.** 0.884 (active)

**Q.** And the normalized growth (S. cerevisiae deletion strains, locus YMR263W, strain SAP30, hits give low values)?
**A.** 0.979

**Q.** And the normalized growth (S. cerevisiae deletion strains, locus YMR307W, strain GAS1, hits give low values)?
**A.** 0.752

**Q.** What about the normalized growth (S. cerevisiae deletion strains, locus YNL067W, strain RPL9B, hits give low values) of the same molecule?
**A.** 0.992

**Q.** And the normalized growth (S. cerevisiae deletion strains, locus YNL128W, strain TEP1, hits give low values)?
**A.** 0.985

**Q.** What about the normalized growth (S. cerevisiae deletion strains, locus YNL153C, strain GIM3, hits give low values) of the same molecule?
**A.** 0.989

**Q.** And the normalized growth (S. cerevisiae deletion strains, locus YNL233W, strain BNI4, hits give low values)?
**A.** 0.86 (active)

**Q.** What about the normalized growth (S. cerevisiae deletion strains, locus YNL250W, strain rad50, hits give low values) of the same molecule?
**A.** 0.889 (active)

**Q.** And the normalized growth (S. cerevisiae deletion strains, locus YNL271C, strain bni1, hits give low values)?
**A.** 0.953

**Q.** And the normalized growth (S. cerevisiae deletion strains, locus YNL298W, strain CLA4, hits give low values)?
**A.** 0.962

**Q.** What about the normalized growth (S. cerevisiae deletion strains, locus YNL307C, strain MCK1, hits give low values) of the same molecule?
**A.** 0.868 (active)

**Q.** And the normalized growth (S. cerevisiae deletion strains, locus YNR052C, strain pop2, hits give low values)?
**A.** 0.933

**Q.** And the normalized growth (S. cerevisiae deletion strains, locus YOL012C, strain htz1)?
**A.** 0.866

**Q.** And the normalized growth (S. cerevisiae deletion strains, locus YOL147C, strain pex11, hits give low values)?
**A.** 0.923 (active)

**Q.** And the normalized growth (S. cerevisiae deletion strains, locus YOR061W, strain CKA2, hits give low values)?
**A.** 0.982

**Q.** What about the normalized growth (S. cerevisiae deletion strains, locus YOR069W, strain VPS5, hits give low values) of the same molecule?
**A.** 0.997

**Q.** What about the normalized growth (S. cerevisiae deletion strains, locus YOR136W, strain idh2, hits give low values) of the same molecule?
**A.** 0.925

**Q.** And the normalized growth (S. cerevisiae deletion strains, locus YOR144C, strain elg1, hits give low values)?
**A.** 0.954

**Q.** What about the normalized growth (S. cerevisiae deletion strains, locus YOR184W, strain ser1, hits give low values) of the same molecule?
**A.** 0.918

**Q.** What about the normalized growth (S. cerevisiae deletion strains, locus YOR316C, strain cot1, hits give low values) of the same molecule?
**A.** 0.96

**Q.** And the normalized growth (S. cerevisiae deletion strains, locus YPR119W, strain clb2, hits give low values)?
**A.** 0.956

**Q.** What about the normalized growth (S. cerevisiae deletion strains, locus YPR141C, strain kar3, hits give low values) of the same molecule?
**A.** 0.958

**Q.** What about the normalized growth (S. cerevisiae deletion strains, locus YPR163C, strain tif3, hits give low values) of the same molecule?
**A.** 0.896 (active)

**Q.** What about the normalized growth (S. cerevisiae deletion strains, locus YPR167C, strain met16, hits give low values) of the same molecule?
**A.** 0.883 (active)

**Q.** And the normalized growth (S. cerevisiae deletion strains, strain wtn01, hits give low values)?
**A.** 0.919

**Q.** And the normalized growth (S. cerevisiae strains, strain wild type, hits give low values)?
**A.** 0.932
